# From the supplement of paper PMC8728848
# Many of the other results were omitted from the sample, so the strongest signals are more common in it than they were.
# Assays:
# Assay in all cases: glycan array binding signal (z-score within array); higher = stronger binding
# Details in all cases: glycan notation: IUPAC condensed, linker removed
# [1] = test system: Fuc(a1-3)[Gal(b1-4)]GlcNAc(b1-3)Gal(b1-3)[Fuc(a1-4)]GlcNAc
# Procedure, shortened: (§1)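 The binding signal is a Z-score computed within each array. Data were drawn from 3228 arrays in the Consortium for Functional Glycomics database, restricted to those with a known protein sequence. Scores were averaged over arrays of the same protein sequence at different concentrations or buffers, and over linkers, and negative values can be taken as non-binding.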
# [2] = test system: Fuc(a1-3)[Gal(b1-4)]GlcNAc(b1-4)Gal(b1-4)[Fuc(a1-3)]GlcNAc(b1-4)Gal(b1-4)[Fuc(a1-3)]GlcNAc
# Procedure, shortened: as §1
# [3] = test system: Fuc(a1-3)[Gal(b1-4)]GlcNAc(b1-4)Gal(b1-4)[Fuc(a1-3)]GlcNAc
# Procedure, shortened: as §1
# [4] = test system: Fuc(a1-3)[Gal(b1-4)]GlcNAc
# Procedure, shortened: as §1
# [5] = test system: Fuc(a1-3)[Gal(b1-4)]GlcNAc(b1-3)Gal(b1-4)[Fuc(a1-3)]GlcNAc(b1-3)Gal(b1-4)[Fuc(a1-3)]GlcNAc
# Procedure, shortened: as §1
# [6] = test system: Fuc(a1-3)[Gal(b1-4)]GlcNAc(b1-3)Gal(b1-4)[Fuc(a1-3)]GlcNAc
# Procedure, shortened: as §1
# [7] = test system: Fuc(a1-3)[Gal(b1-4)]GlcNAc(b1-6)GalNAc
# Procedure, shortened: as §1
# [8] = test system: Fuc(a1-3)[Gal(b1-4)]GlcNAc6S
# Procedure, shortened: as §1
# [9] = test system: Fuc(a1-3)[Gal(b1-4)]GlcNAc(b1-6)[Gal(b1-3)GlcNAc(b1-3)]Gal(b1-4)Glc
# Procedure, shortened: as §1
# [10] = test system: Fuc(a1-3)[Gal3S(b1-4)]Glc6S
# Procedure, shortened: as §1
# SRLC (Mus musculus), Q8VIF6, sequence (Q8VIF6 other isoform, or with tags, fused parts or gaps): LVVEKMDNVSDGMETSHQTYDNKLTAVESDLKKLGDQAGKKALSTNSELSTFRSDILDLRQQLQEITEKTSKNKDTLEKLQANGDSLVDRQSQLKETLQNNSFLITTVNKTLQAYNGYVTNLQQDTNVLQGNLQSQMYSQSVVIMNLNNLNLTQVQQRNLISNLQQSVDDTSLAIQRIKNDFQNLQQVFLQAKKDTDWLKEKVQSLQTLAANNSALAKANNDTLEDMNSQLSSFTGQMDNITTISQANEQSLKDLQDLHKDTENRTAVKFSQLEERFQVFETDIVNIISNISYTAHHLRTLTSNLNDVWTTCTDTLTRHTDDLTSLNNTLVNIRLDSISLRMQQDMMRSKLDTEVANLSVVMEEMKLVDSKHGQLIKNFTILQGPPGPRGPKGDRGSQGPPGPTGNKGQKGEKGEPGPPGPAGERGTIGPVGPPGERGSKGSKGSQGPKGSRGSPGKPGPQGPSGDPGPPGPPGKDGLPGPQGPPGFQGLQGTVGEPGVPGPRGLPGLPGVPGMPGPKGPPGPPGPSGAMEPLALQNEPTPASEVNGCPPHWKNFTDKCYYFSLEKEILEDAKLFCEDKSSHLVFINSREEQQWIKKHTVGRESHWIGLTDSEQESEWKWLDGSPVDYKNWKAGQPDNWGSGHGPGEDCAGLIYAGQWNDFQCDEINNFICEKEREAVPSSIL
# Avaren (Actinomycete K97), sequence (chain, as listed by the source): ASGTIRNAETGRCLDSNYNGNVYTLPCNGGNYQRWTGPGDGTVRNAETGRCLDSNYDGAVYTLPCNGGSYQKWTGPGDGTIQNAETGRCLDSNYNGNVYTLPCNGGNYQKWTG
# PILRb (Mus musculus), Q2YSF2, sequence (Q2YSF2 entry or part of it): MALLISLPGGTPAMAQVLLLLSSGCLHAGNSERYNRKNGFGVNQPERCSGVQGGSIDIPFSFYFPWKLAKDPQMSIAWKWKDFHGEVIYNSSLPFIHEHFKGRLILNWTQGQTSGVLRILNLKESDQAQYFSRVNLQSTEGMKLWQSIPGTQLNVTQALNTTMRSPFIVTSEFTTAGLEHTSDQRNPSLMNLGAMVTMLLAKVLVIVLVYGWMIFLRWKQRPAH
# C3b (Homo sapiens), P01024, sequence (P01024 23-667): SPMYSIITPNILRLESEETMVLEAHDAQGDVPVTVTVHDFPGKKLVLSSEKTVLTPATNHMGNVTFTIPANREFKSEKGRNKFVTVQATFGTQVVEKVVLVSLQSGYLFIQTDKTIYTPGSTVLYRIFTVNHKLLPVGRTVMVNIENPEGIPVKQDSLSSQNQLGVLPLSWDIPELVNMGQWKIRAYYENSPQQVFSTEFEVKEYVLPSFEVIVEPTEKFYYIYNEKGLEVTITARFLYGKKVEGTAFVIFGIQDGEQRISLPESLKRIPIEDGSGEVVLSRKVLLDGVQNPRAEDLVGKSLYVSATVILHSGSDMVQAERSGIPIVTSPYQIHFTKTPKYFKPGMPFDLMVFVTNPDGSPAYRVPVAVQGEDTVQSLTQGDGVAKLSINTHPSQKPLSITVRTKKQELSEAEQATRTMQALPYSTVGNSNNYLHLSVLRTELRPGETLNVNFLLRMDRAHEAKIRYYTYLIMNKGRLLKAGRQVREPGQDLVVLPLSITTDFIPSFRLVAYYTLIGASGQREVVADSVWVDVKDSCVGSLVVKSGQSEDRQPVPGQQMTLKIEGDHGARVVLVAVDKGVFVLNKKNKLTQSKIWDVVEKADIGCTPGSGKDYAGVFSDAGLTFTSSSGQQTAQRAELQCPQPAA
# CHI3L1 (Homo sapiens), P36222, sequence (P36222 whole entry): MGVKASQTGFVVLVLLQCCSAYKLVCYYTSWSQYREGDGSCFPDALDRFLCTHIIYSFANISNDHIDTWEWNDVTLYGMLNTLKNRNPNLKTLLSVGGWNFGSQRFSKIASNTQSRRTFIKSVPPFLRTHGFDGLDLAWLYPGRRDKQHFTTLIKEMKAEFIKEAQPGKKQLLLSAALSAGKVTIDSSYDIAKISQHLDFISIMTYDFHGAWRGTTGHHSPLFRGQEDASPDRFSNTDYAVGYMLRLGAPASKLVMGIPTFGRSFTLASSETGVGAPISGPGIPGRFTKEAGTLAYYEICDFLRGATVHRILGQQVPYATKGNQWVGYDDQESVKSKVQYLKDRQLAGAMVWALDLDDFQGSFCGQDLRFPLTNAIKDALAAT
# Regenerating Gene IV (Homo sapiens), Q9BYZ8, sequence (Q9BYZ8 whole entry, looked up): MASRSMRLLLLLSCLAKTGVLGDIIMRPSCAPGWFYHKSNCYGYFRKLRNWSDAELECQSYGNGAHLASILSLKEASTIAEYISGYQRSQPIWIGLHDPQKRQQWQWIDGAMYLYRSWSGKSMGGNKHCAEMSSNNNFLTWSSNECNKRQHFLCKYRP
# CHT (Homo sapiens), sequence (chain, as listed by the source): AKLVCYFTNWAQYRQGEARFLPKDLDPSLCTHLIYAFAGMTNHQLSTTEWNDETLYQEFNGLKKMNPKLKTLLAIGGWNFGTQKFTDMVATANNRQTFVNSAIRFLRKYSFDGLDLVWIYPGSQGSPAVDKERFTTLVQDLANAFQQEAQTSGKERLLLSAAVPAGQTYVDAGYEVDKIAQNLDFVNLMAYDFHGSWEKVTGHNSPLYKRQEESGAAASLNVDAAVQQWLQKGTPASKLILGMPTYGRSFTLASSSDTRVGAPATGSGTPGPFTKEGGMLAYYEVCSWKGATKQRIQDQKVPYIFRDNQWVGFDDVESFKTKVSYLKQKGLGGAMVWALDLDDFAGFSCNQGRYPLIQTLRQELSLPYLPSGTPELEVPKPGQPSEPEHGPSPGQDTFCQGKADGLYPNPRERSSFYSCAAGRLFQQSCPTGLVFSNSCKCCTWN
# Neurocan (Homo sapiens), O14594, sequence (O14594 other isoform, or with tags, fused parts or gaps): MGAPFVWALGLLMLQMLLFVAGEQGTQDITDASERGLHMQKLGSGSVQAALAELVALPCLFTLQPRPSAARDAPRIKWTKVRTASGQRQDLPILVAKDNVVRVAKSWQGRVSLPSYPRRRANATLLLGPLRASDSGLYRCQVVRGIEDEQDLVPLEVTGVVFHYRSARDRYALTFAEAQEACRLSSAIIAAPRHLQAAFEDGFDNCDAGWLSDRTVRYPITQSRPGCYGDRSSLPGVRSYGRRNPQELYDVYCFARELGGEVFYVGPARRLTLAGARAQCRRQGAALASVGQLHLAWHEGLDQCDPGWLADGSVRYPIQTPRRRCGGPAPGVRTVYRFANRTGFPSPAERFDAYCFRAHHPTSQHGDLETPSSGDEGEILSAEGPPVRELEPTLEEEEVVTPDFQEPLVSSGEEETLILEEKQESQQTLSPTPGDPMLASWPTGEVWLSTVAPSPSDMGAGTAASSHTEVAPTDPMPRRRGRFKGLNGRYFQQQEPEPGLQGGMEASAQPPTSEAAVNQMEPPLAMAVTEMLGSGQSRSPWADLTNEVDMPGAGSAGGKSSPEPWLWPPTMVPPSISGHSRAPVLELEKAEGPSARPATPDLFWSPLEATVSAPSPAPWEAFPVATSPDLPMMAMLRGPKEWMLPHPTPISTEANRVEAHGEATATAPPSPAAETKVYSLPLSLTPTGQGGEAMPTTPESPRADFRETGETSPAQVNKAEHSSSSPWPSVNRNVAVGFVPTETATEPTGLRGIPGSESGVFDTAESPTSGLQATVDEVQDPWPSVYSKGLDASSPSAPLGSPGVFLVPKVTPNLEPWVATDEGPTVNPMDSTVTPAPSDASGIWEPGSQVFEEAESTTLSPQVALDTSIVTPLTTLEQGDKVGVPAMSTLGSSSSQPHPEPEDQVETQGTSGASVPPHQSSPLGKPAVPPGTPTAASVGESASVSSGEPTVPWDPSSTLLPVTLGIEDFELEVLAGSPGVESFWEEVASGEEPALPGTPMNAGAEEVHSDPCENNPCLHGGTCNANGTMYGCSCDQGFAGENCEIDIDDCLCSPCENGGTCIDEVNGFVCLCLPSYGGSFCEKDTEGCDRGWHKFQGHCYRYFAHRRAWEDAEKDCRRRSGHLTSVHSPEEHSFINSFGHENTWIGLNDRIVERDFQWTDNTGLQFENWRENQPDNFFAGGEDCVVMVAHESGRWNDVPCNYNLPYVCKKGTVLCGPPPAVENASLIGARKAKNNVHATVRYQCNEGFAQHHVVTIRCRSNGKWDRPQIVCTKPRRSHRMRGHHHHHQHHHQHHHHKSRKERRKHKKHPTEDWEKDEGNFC
# wLAT-1A (Homo sapiens), Q01650, sequence (Q01650 whole entry): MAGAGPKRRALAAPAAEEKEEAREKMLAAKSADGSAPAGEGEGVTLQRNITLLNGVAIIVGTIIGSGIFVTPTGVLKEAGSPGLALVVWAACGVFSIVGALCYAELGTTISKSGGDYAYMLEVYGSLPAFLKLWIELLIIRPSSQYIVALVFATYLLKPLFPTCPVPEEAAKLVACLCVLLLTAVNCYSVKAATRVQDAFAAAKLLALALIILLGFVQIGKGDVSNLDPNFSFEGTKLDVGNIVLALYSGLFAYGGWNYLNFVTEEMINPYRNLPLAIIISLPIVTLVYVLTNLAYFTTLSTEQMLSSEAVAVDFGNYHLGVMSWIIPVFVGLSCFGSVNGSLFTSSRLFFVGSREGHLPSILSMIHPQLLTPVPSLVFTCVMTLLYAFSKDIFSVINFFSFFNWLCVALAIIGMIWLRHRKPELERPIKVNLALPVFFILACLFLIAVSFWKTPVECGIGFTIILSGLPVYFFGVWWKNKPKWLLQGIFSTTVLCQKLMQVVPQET
substance,measurement,setting,value
"SRLC (Mus musculus), Q8VIF6",glycan array binding signal (z-score),[1],4.31
same,glycan array binding signal (z-score),[2],7.13
same,glycan array binding signal (z-score),[3],4.46
same,glycan array binding signal (z-score),[4],6.98
"CHI3L1 (Homo sapiens), P36222",glycan array binding signal (z-score),[1],-0.081
"HARE (Homo sapiens), Q8WWQ8",glycan array binding signal (z-score),[5],0.285
"Siglec-8 (Homo sapiens), Q9NYZ4",glycan array binding signal (z-score),[6],-0.046
same,glycan array binding signal (z-score),[7],-0.063
same,glycan array binding signal (z-score),[8]; mutation: R125K,5.35
same,glycan array binding signal (z-score),[4]; mutation: R125K,-0.361
"C3b (Homo sapiens), P01024",glycan array binding signal (z-score),[3],-0.595
Avaren (Actinomycete K97),glycan array binding signal (z-score),[7],-0.094
same,glycan array binding signal (z-score),[8],-0.109
"Neurocan (Homo sapiens), O14594",glycan array binding signal (z-score),[9],2.26
"Regenerating Gene IV (Homo sapiens), Q9BYZ8",glycan array binding signal (z-score),[8],-0.14
CHT (Homo sapiens),glycan array binding signal (z-score),"[4]; mutation: D138V, E140I",-0.176
"PILRb (Mus musculus), Q2YSF2",glycan array binding signal (z-score),[10],-0.626
"wLAT-1A (Homo sapiens), Q01650",glycan array binding signal (z-score),[10],3.91
